Screens as filed in PubChem BioAssay.
Compounds with a hit are over-represented: about 28% of the library has one in this group of screens.
CD11b adhes enh = CD11b/CD18-fibrinogen binding enhancement | P05107+P11215 | K562 CD11b/CD18 adhesion to fibrinogen, ATPlite luminescence | activation, % at 10 µM | 93,000 compounds, 0.07% hits | AID 1499;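 active = 10 µM primary screen giving 50% or more activity, confirmed by 40% or more on retest at that dose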
CYP2C9 inhib = human CYP2C9 inhibition | P11712 | CYP2C9 Supersomes, luciferin-H conversion, luminescence | inhibition, % at 5 µM | 96,000 compounds, 20% hits | AID 777;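 active = blocking of liver enzyme CYP2C9 beyond about 50% at 5 µM, limit read from the data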
CYP2C19 inhib = human CYP2C19 inhibition; inhibition, % at 5 µM; P33261; CYP2C19 Supersomes, luciferin-H EGE luminescence, 30 min; 96,000 compounds, 21% hits;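 active = CYP2C19 inhibition above a set limit at 5 µM in the primary screen, cut at about 50% in these data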;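 note: plate controls were negative control wells for no effect and 2.5 mM tranylcypromine positive control for full effect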
Target sequence (P33261 whole entry, looked up): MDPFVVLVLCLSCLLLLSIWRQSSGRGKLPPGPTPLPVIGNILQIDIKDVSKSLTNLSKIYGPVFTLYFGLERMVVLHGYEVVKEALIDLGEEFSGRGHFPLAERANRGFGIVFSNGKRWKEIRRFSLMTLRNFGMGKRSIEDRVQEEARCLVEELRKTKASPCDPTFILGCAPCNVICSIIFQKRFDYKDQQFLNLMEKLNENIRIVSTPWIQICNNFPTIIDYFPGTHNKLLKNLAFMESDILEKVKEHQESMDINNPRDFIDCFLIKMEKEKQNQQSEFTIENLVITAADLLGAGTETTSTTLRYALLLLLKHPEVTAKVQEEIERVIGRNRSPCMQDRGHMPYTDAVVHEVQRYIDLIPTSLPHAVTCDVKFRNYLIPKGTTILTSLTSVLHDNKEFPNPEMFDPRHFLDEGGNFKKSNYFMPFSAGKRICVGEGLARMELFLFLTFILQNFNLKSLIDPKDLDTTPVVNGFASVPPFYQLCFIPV
CYP2C9 act = activators of human CYP2C9. recombinant CYP2C9, luciferin-H conversion, luminescence; active compounds read high; factor 1 = untreated enzyme, 0 = blocked. 96,000 compounds, 1.4% hits. P11712. activation factor at 5 µM;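 active = activation factor of 2 or more for CYP2C9 at a 5 µM dose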;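 note: 0 = sulfaphenazole-blocked wells and 1 = vehicle-only wells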
Mac1 fbg inh = inhibitors of human CD11b/CD18 binding to fibrinogen | P05107+P11215 | K562 CD11b/CD18 adhesion to fibrinogen, ATPlite luminescence; Mn2+ added to activate the integrin | inhibition, % at 10 µM | 93,000 compounds, 0.54% hits;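 active = primary inhibition of 50% or more at 10 µM, then 40% or more on retest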
CYP2C19 activ = increases human CYP2C19 enzyme activity; 96,000 tested, under 10 active; activation factor at 5 µM; P33261; recombinant CYP2C19, luciferin-H EGE luminescence; active compounds read high; 0 = fully inhibited enzyme, 1 = untreated enzyme; AID 1025;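 active = activation factor of at least 2 at 5 µM in the primary screen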;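 note: 0 = wells with 2.5 mM tranylcypromine and 1 = vehicle-only wells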
Numbers without * were called inactive; nt = no result given.

SMILES | CD11b adhes enh | CYP2C9 inhib | CYP2C19 inhib | CYP2C9 act | Mac1 fbg inh | CYP2C19 activ
C=C(C)C1CCC(C)=C1COC(=O)Nc1ccccc1 (stereo not drawn) | 0 | 37 | 22 | 0.6 | -14 | 0.8
COCCCn1c(-c2ccccc2Cl)n[nH]c1=S | -3 | 0 | 42 | 1 | 6 | 0.6
O=C(O)CSc1cnc2ccccc2n1 | -2 | 2 | 16 | 1 | -13 | 0.8
Clc1cccc(-c2nn3c(-c4ccncc4)nnc3s2)c1 | -2 | -6 | 55* | 1.1 | -17 | 0.5
CSc1nc(NCCOCCO)c2sc3nc(-c4ccco4)c4c(c3c2n1)CCC4 | 68 | 63* | 27 | 0.4 | -18 | 0.7
Cc1ccc(-n2nc(C)c(NC(=O)CCl)c2C)cc1 | 0 | nt | nt | nt | -5 | nt
COC(=O)c1ccccc1S(=O)(=O)Nc1ccc2cn[nH]c2c1 | 1 | 80* | 89* | 0.2 | -17 | 0.1
Cc1cccc(N2CCN(C(=O)c3ccc(NC(=O)C4CCCO4)cc3)CC2C)c1 (stereo not drawn) | 8 | 45 | -5 | 0.5 | -12 | 1.1
COc1ccccc1CNC(=O)c1cnc2ccccn2c1=O | 4 | -19 | 18 | 1.2 | 2 | 0.8
CC(=O)c1cccc(NC(=O)CN(c2ccc(C)cc2)S(=O)(=O)c2cccc3nonc23)c1 | -4 | 72* | 46 | 0.3 | 1 | 0.5
COc1ccc(Br)cc1C(=O)O | -1 | -11 | -18 | 1.1 | 8 | 1.2
Cn1c(=O)c2c(nc(SCCCO)n2Cc2ccccc2Cl)n(C)c1=O | 3 | 54* | 34 | 0.5 | -33 | 0.7
c1ccc(CNc2ccc3c(c2)ncn3C2CCCCC2)nc1 | -3 | 13 | 8 | 0.9 | -6 | 0.9
Cn1cnnc1SC(C(=O)Nc1ccc(F)cc1)c1ccccc1 (stereo not drawn) | -2 | 19 | 50 | 0.8 | -24 | 0.5
Cc1cc(=O)oc2cc(NC(=O)C3COc4ccccc4O3)ccc12 (stereo not drawn) | 10 | -9 | 10 | 1.1 | -8 | 0.9
C=CCNc1nc2c(c(=O)n(C)c(=O)n2C)n1Cc1ccc(F)cc1 | 0 | 4 | 26 | 1 | 20 | 0.7
C/C=C/CSc1nc2c(c(=O)[nH]c(=O)n2C)n1Cc1ccc(C)cc1 | 23 | -3 | -14 | 1 | 22 | 1.1
Cc1cc2c(C)nc(Cc3ccccc3)nc2o1 | 4 | 9 | 74* | 0.9 | 12 | 0.3
O=C(Nc1cccc2ncccc12)C12CC3CC(CC(C3)C1)C2 | -3 | -24 | -1 | 1.2 | -10 | 1
CC/C(O)=C1\C(=O)CC(c2ccccc2)CC1=NCCC(=O)O (stereo not drawn) | 4 | nt | nt | nt | -8 | nt
NS(=O)(=O)c1cccnc1Nc1c(Cl)cccc1Cl | -6 | 46 | 60* | 0.5 | 5 | 0.4
COc1ccc(-c2csc(NC(=O)CN3C(=O)CCC3=O)n2)cc1OC | -6 | nt | nt | nt | 5 | nt
Cc1ccc(CNS(=O)(=O)c2cn(C)cn2)cc1 | -6 | -16 | 7 | 1.2 | 0 | 0.9
Cc1ccc(-c2nc3nc4ccccc4nc3n2Cc2ccco2)cc1 | -3 | 24 | 1 | 0.8 | 21 | 1
CCc1ccc2c(c1)c1nnc(NN)nc1n2CC | 0 | nt | nt | nt | 26 | nt
SMILES | CD11b adhes enh | CYP2C9 inhib | CYP2C19 inhib | CYP2C9 act | Mac1 fbg inh | CYP2C19 activ
CCCc1cc(-c2n[nH]c(C)c2-c2ccc(C(=O)OCC)o2)c(O)cc1O | 4 | 99* | 97* | 0 | 22 | 0
CCN=c1sc2ccccc2n1CC(O)COc1ccccc1 (stereo not drawn) | -1 | 93* | 99* | 0.1 | -1 | 0
COc1cc(C)nc(OCCNS(=O)(=O)c2cc(C)ccc2C)n1 | -1 | -87 | 82* | 1.9 | -6 | 0.2
O=C(O)c1cnc(-c2ccccc2)nc1Sc1ccc(Cl)cc1 | -12 | 61* | 4 | 0.4 | 90* | 1
CCOc1ccc(Cc2nc(C)c(CC(=O)N3CCOCC3)c(=O)[nH]2)cc1 | -2 | -15 | 0 | 1.2 | 0 | 1
Cc1ccc(OCCC(=O)OCC(=O)N2c3ccccc3CC2C)cc1 (stereo not drawn) | -1 | -49 | 4 | 1.5 | -7 | 1
Cc1cc(N2CCCCC2)n2ncc(-c3ccc(Cl)cc3)c2n1 | -2 | 57* | 29 | 0.4 | 13 | 0.7
CCOC(=O)Cc1csc(N)n1 | -1 | -4 | -8 | 1 | 4 | 1.1
COc1ccccc1N(CC(=O)Nc1ccc2c(c1)OCO2)S(=O)(=O)c1ccccc1 | 0 | 100* | 80* | 0 | -12 | 0.2
Cc1ccc(Cl)cc1N1CCN(C(=O)COc2ccc3c(c2)CCC3)CC1 | 2 | nt | nt | nt | 24 | nt
O=C(Nc1ccc(Cl)cc1)OCCn1nnnc1C(c1ccccc1)N1CCOCC1 (stereo not drawn) | 8 | 65* | 35 | 0.4 | -13 | 0.7
Cc1ccc(Nc2nc3c([nH]2)c(=O)n(C)c(=O)n3C)cc1 | -2 | 60* | 9 | 0.4 | -8 | 0.9
CCn1c(SCC(=O)Nc2cc(C)on2)nnc1-c1ccco1 | 2 | 33 | 53* | 0.7 | 3 | 0.5
CN1C(=O)[C@@H]2[C@@H]3C[C@@H]([C@H]4ON=C(c5ccc(Cl)cc5Cl)[C@@H]34)[C@@H]2C1=O | 3 | nt | nt | nt | 4 | nt
COC(=O)c1sccc1NC(=O)CN(C)NS(=O)(=O)c1ccc(Cl)cc1 | nt | 11 | 15 | 0.9 | nt | 0.8
Cc1cc2oc(=O)cc(CN3CCC(C)CC3)c2cc1Cl | -5 | 10 | 85* | 0.9 | 0 | 0.1
COc1ccc(S(=O)(=O)N2CCN(C(=O)c3cccs3)CC2)cc1 | -1 | 50 | 94* | 0.5 | -12 | 0.1
O=C(CSc1nnnn1-c1cccnc1)NCc1cccs1 | -1 | 13 | 17 | 0.9 | -6 | 0.8
CCN=C1SC(CC(=O)NC2CCCCC2)C(=O)N1CC (stereo not drawn) | -1 | -3 | 16 | 1 | -6 | 0.8
CCC(C)NC(=O)C1CN(S(=O)(=O)c2ccccc2)CCN1S(=O)(=O)c1ccccc1 (stereo not drawn) | -1 | 23 | 66* | 0.8 | -3 | 0.3
CCOc1ccc(OCc2ccc(C(=O)O)o2)cc1 | -2 | 30 | 70* | 0.7 | -4 | 0.3
O=C(NCc1ccco1)c1cnn2c(C(F)F)cc(-c3ccccc3)nc12 | 1 | 58* | 1 | 0.4 | -12 | 1
